Data on 4 compounds can be found in article PMC11062922 (Nature Chemical Biology, 2023).

Parameters in all cases: species or system human, MV4-11 + K-562 + COLO205 + SK-N-BE2 + OVCAR-8
One experiment relates to ACVR1B. The conditions noted are these: read-out: apparent Kd, n = 1.
A further experiment deals with ACVR1. The conditions noted are these: read-out: apparent Kd; compound concentrations: 100 nM and 1000 nM (sheet 'Samples'), CATDS: 4.9335047128928999E-2; n = 1.
The test system of another experiment is CSNK1A1. The conditions noted are these: read-out: apparent Kd, n = 1.
The test system of the next experiment is CSNK1D. The conditions noted are these: read-out: apparent Kd; compound concentrations: 100 nM and 1000 nM (sheet 'Samples'), CATDS: 0.221506901273927; n = 1.
Another experiment concerns CSNK1E. The conditions noted are these: read-out: apparent Kd, n = 1.
The next experiment relates to DDR1. The conditions noted are these: read-out: apparent Kd; compound concentrations: 100 nM and 1000 nM (sheet 'Samples'), CATDS: 4.72879881828875E-2; n = 1.
A further experiment has as its system DDR2. The conditions noted are these: read-out: apparent Kd; compound concentrations: 100 nM and 1000 nM (sheet 'Samples'), CATDS: 3.7607039392505398E-2; n = 1.
A further experiment deals with GAK. The conditions noted are these: read-out: apparent Kd; compound concentrations: 100 nM and 1000 nM (sheet 'Samples'), CATDS: 4.4963876201462499E-2; n = 1.
In another experiment the test system is MAPK10. The conditions noted are these: read-out: apparent Kd; compound concentrations: 100 nM and 1000 nM (sheet 'Samples'), CATDS: 4.8287227118758103E-2; n = 1.
A further experiment relates to MAPK11. The conditions noted are these: read-out: apparent Kd; compound concentrations: 100 nM and 1000 nM (sheet 'Samples'), CATDS: 4.7431075480448899E-2; n = 1.
The next experiment relates to MAPK14. The conditions noted are these: read-out: apparent Kd, n = 1.
Another experiment relates to MAPK9. The conditions noted are these: read-out: apparent Kd; compound concentrations: 100 nM and 1000 nM (sheet 'Samples'), CATDS: 6.4628535375358898E-2; n = 1.
The test system of the next experiment is MAPKAPK2. The conditions noted are these: read-out: apparent Kd, n = 1.
The test system of the next experiment is PRKD2. The conditions noted are these: read-out: apparent Kd; compound concentrations: 100 nM and 1000 nM (sheet 'Samples'), CATDS: 3.69212062314868E-2; n = 1.
The next experiment has as its system RIPK2. The conditions noted are these: read-out: apparent Kd; compound concentrations: 100 nM and 1000 nM (sheet 'Samples'), CATDS: 5.3537616523073803E-2; n = 1.
Another experiment concerns TGFBR1. The conditions noted are these: read-out: apparent Kd, n = 1.
The test system of the next experiment is ADRBK1. The conditions noted are these: read-out: apparent Kd; compound concentrations:100 nM and 1000 nM (sheet 'Samples'); n = 1.
A further experiment deals with AKT1. The conditions noted are these: read-out: apparent Kd; compound concentrations:100 nM and 1000 nM (sheet 'Samples'); n = 1.
A further experiment relates to AKT2. The conditions noted are these: read-out: apparent Kd; compound concentrations:100 nM and 1000 nM (sheet 'Samples'); n = 1.
For another experiment, the system named is CDC42BPG. The conditions noted are these: read-out: apparent Kd; compound concentrations:100 nM and 1000 nM (sheet 'Samples'); n = 1.
In a further experiment the test system is CDK6. The conditions noted are these: read-out: apparent Kd; compound concentrations:100 nM and 1000 nM (sheet 'Samples'); n = 1.
Another experiment deals with MAP2K1. The conditions noted are these: read-out: apparent Kd; compound concentrations:100 nM and 1000 nM (sheet 'Samples'); n = 1.
For the next experiment, the system named is MAP2K2. The conditions noted are these: read-out: apparent Kd; compound concentrations:100 nM and 1000 nM (sheet 'Samples'); n = 1.
The next experiment deals with NQO1. The conditions noted are these: read-out: apparent Kd; compound concentrations:100 nM and 1000 nM (sheet 'Samples'); n = 1.
The next experiment deals with PYGL. The conditions noted are these: read-out: apparent Kd; compound concentrations:100 nM and 1000 nM (sheet 'Samples'); n = 1.
The next experiment relates to RIOK2. The conditions noted are these: read-out: apparent Kd; compound concentrations:100 nM and 1000 nM (sheet 'Samples'); n = 1.
The test system of the next experiment is TP53RK. The conditions noted are these: read-out: apparent Kd; compound concentrations:100 nM and 1000 nM (sheet 'Samples'); n = 1.
A further experiment deals with ADCK3. The conditions noted are these: read-out: apparent Kd; compound concentrations:100 nM and 1000 nM (sheet 'Samples'); n = 1.
The next experiment deals with NQO2. The conditions noted are these: read-out: apparent Kd; compound concentrations:100 nM and 1000 nM (sheet 'Samples'); n = 1.
The subject of the next experiment is CLK1. The conditions noted are these: read-out: apparent Kd; compound concentrations:100 nM and 1000 nM (sheet 'Samples'); n = 1.
Another experiment relates to CLK4. The conditions noted are these: read-out: apparent Kd; compound concentrations:100 nM and 1000 nM (sheet 'Samples'); n = 1.
A further experiment concerns DYRK1A. The conditions noted are these: read-out: apparent Kd; compound concentrations:100 nM and 1000 nM (sheet 'Samples'); n = 1.
For a further experiment, the system named is ILK. The conditions noted are these: read-out: apparent Kd; compound concentrations:100 nM and 1000 nM (sheet 'Samples'); n = 1.
For a further experiment, the system named is NNT. The conditions noted are these: read-out: apparent Kd; compound concentrations:100 nM and 1000 nM (sheet 'Samples'); n = 1.
The subject of another experiment is PIP4K2C. The conditions noted are these: read-out: apparent Kd; compound concentrations:100 nM and 1000 nM (sheet 'Samples'); n = 1.
For another experiment, the system named is STK26. The conditions noted are these: read-out: apparent Kd; compound concentrations:100 nM and 1000 nM (sheet 'Samples'); n = 1.
The mark [1] stands for this setting: compound concentrations:100 nM and 1000 nM (sheet 'Samples').

Read-outs that look alike come from different tables or passages of the source.

Regarding `CN1CCN(CCCNc2nccc(-c3c(-c4ccc(F)cc4)nn4cc(C(N)=O)ccc34)n2)CC1` [GW622475X], the potency estimated from few doses in the experiment on ACVR1B (compound concentrations: 100 nM and 1000 nM (sheet 'Samples'), CATDS: 0.21340745676279499) was 0.0165 µM; with ACVR1, 0.488 µM; in the experiment with CSNK1A1 (compound concentrations: 100 nM and 1000 nM (sheet 'Samples'), CATDS: 5.98915782601789E-2) it was 0.252 µM; with CSNK1D, 0.0156 µM; in the experiment on CSNK1E (compound concentrations: 100 nM and 1000 nM (sheet 'Samples'), CATDS: 9.6112931202447002E-2), 0.0723 µM; in the experiment with DDR1, 0.576 µM. Moreover, the potency estimated from few doses in the experiment on DDR2 was 1.9 µM; in the experiment with GAK, 0.712 µM; with MAPK10 it was 0.53 µM; in the experiment with MAPK11, 0.569 µM; in the experiment with MAPK14 (compound concentrations: 100 nM and 1000 nM (sheet 'Samples'), CATDS: 0.132847798162957), 0.0369 µM; with MAPK9, 0.2 µM. The potency estimated from few doses was 0.0293 µM in the experiment with MAPKAPK2 (compound concentrations: 100 nM and 1000 nM (sheet 'Samples'), CATDS: 0.150637698751246); 2.18 µM with PRKD2; 0.363 µM with RIPK2; 0.107 µM in the experiment with TGFBR1 (compound concentrations: 100 nM and 1000 nM (sheet 'Samples'), CATDS: 8.1591289102362505E-2).

Turning to `COc1ccccc1-c1cc(/C=C2\C(=O)Nc3ncc(Br)cc32)cc(Br)c1O` [GW442130X], the potency estimated from few doses is 0.646 µM in the experiment on ACVR1B (setting [1]); 1.96 µM with ADRBK1; 1.54 µM in the experiment with AKT1; 1.12 µM with AKT2; 0.453 µM with CDC42BPG; 1.94 µM with CDK6. Also, the potency estimated from few doses is 1.78 µM in the experiment with CSNK1A1 (setting [1]); 1.65 µM in the experiment with MAP2K1; 1.58 µM in the experiment with MAP2K2; 1.26 µM with NQO1; 1.84 µM in the experiment with PYGL; 1.45 µM in the experiment with RIOK2. In addition, the potency estimated from few doses is 0.592 µM with TGFBR1 (setting [1]) and 1.74 µM in the experiment on TP53RK.

Turning to `N#Cc1ccc(-c2cc(-c3c[nH]nc3-c3ccccn3)ccn2)cc1` [GW693028X], the potency estimated from few doses in the experiment with ACVR1B (setting [1]) is 0.872 µM; with ADCK3, 0.671 µM; in the experiment on NQO2 it was 0.773 µM; in the experiment with TGFBR1 (setting [1]), 0.263 µM.

In the case of `Nc1nc(-c2ccc(F)cc2)c(-c2ccc3ncccc3n2)s1` [GW785804X], the potency estimated from few doses is 0.0579 µM in the experiment with ACVR1B (setting [1]); 0.997 µM in the experiment with CLK1; 1.1 µM with CLK4; 2.4 µM in the experiment on CSNK1E (setting [1]); 1.97 µM in the experiment with DYRK1A; 2.08 µM with ILK. The potency estimated from few doses is 1.91 µM with MAP2K1; 2.06 µM in the experiment with MAP2K2; 0.567 µM with MAPK14 (setting [1]); 1.41 µM in the experiment with MAPKAPK2 (setting [1]); 0.164 µM with NNT; 2.21 µM with PIP4K2C. Also, the potency estimated from few doses in the experiment with STK26 was 2.33 µM.
